Data: PMC11062922 (Nature Chemical Biology, 2023)

Columns and labels:
Details in all cases: read-out: apparent Kd; compound concentrations:100 nM and 1000 nM (sheet 'Lestaurtinib' of Supplementary Table 1),run:Lestaurtinib_02487_R1,Plate:MR012; n = 1
BCR = system: BCR
BUB1 = system: BUB1
CSK = system: CSK
CSNK2A2 = system: CSNK2A2
EPHA1 = system: EPHA1
EPHA2 = system: EPHA2
EPHA4 = system: EPHA4
EPHB1 = system: EPHB1
EPHB3 = system: EPHB3
EPHB4 = system: EPHB4
FGFR1 = system: FGFR1
PRKCQ = system: PRKCQ
PTK2 = system: PTK2
PTK6 = system: PTK6
RIPK2 = system: RIPK2
RPS6KA1 = system: RPS6KA1
SRC = system: SRC
TAOK1 = system: TAOK1
TEC = system: TEC
ULK1 = system: ULK1

Question: How did the potency estimated from few doses (BCR) turn out when Lestaurtinib was run?
Answer: Its potency estimated from few doses is 0.314 µM.

Question: And the potency estimated from few doses (BUB1)?
Answer: The potency estimated from few doses was 0.854 µM.

Question: What about the potency estimated from few doses (CSK) of the same substance?
Answer: Its potency estimated from few doses is 0.526 µM.

Question: What about the potency estimated from few doses (CSNK2A2) of the same substance?
Answer: The potency estimated from few doses was 0.415 µM.

Question: And the potency estimated from few doses (EPHA1)?
Answer: Its potency estimated from few doses is 0.297 µM.

Question: And the potency estimated from few doses (EPHA2)?
Answer: Its potency estimated from few doses is 0.428 µM.

Question: And the potency estimated from few doses (EPHA4)?
Answer: Its potency estimated from few doses is 0.268 µM.

Question: What about the potency estimated from few doses (EPHB1) of the same substance?
Answer: The potency estimated from few doses was 0.403 µM.

Question: And the potency estimated from few doses (EPHB3)?
Answer: The potency estimated from few doses was 0.78 µM.

Question: And the potency estimated from few doses (EPHB4)?
Answer: Its potency estimated from few doses is 0.207 µM.

Question: What about the potency estimated from few doses (FGFR1) of the same substance?
Answer: The potency estimated from few doses was 1.15 µM.

Question: And the potency estimated from few doses (PRKCQ)?
Answer: Its potency estimated from few doses is 2.17 µM.

Question: What about the potency estimated from few doses (PTK2) of the same substance?
Answer: Its potency estimated from few doses is 0.345 µM.

Question: What about the potency estimated from few doses (PTK6) of the same substance?
Answer: Its potency estimated from few doses is 0.533 µM.

Question: What about the potency estimated from few doses (RIPK2) of the same substance?
Answer: Its potency estimated from few doses is 0.81 µM.

Question: And the potency estimated from few doses (RPS6KA1)?
Answer: Its potency estimated from few doses is 1.82 µM.

Question: What about the potency estimated from few doses (SRC) of the same substance?
Answer: Its potency estimated from few doses is 0.618 µM.

Question: What about the potency estimated from few doses (TAOK1) of the same substance?
Answer: Its potency estimated from few doses is 1.53 µM.

Question: And the potency estimated from few doses (TEC)?
Answer: Its potency estimated from few doses is 0.895 µM.

Question: What about the potency estimated from few doses (ULK1) of the same substance?
Answer: Its potency estimated from few doses is 0.549 µM.
